How the values were obtained:
Type in all cases: functional
Plasmodium falciparum [1] = assay: GSK_TCMDC: Inhibition of Plasmodium falciparum 3D7 in whole red blood cells, using parasite LDH activity as an index of growth. Test compounds present at 2uM
Plasmodium falciparum [2] = assay: GSK_TCMDC: Inhibition of Plasmodium falciparum Dd2 in whole red blood cells, using parasite LDH activity as an index of growth. Test compounds present at 2uM
HepG2 = assay: GSK_TCMDC: Percent inhibition of human HepG2 cell line. Test compounds present at 10uM.

| Structure (SMILES) | Inhibition (Plasmodium falciparum [1]) [%] | Inhibition (Plasmodium falciparum [2]) [%] | Inhibition (HepG2) [%] |
| --- | --- | --- | --- |
| Cc1ccc(C(c2nnnn2C2CCCC2)N(Cc2ccco2)Cc2ccccc2Cl)cc1 (centres undefined) | 85 | 78 | 8 |
| CN1CCN(CCCNc2ncc3c(-c4ccc(NC(=O)Nc5cc(C(F)(F)F)ccc5F)c(F)c4)nn(C)c3n2)CC1.O=C(O)C(F)(F)F | 98 | 94 | 100 |
| CC(Oc1cc(-n2cnc3ccc(NC(=O)CCN4CCCCC4)cc32)sc1C(N)=O)c1ccccc1Cl (centres undefined) | 99 | 98 | 95 |
| CN1CCCN(Cc2ccc(-c3cccc(NC(=O)c4cccc(Cl)c4)c3)cc2)CC1.O=C(O)C(F)(F)F | 100 | 32 | 33 |
| CCN(C)c1cc(C(=O)N[C@@H](Cc2ccccc2)[C@H](O)CNC(C)(C)c2cccc(OC)c2)cc(N2CCCC2=O)c1 | 100 | 81 | 0 |
| CS(=O)(=O)c1ccc(OCCCN(Cc2ccccc2C(F)(F)F)c2ccc(C#N)c(C(F)(F)F)c2)cc1 | 94 | 76 | 4 |
| COc1cccc(-c2ccc(C(=O)NCC3CCCN(Cc4cccc(C(F)(F)F)c4)C3)s2)c1.O=C(O)C(F)(F)F (centres undefined) | 85 | 18 | 10 |
| CCCNC(=O)c1cncc(-c2ccc(CNC3Cc4ccccc4C3)cc2)c1.O=C(O)C(F)(F)F | 97 | 21 | 9 |
| CC(C)c1ccc(N2CCN(CCCCNC(=O)c3ccc(NC(=O)c4cc(Cl)cc(Cl)c4)cc3)CC2)cc1 | 100 | 86 | 12 |
| CC(C)NC[C@@H](O)[C@H](Cc1ccccc1)NC(=O)c1cc2c3c(c1)c(C(C)C)cn3CCS(=O)(=O)N2C.O=CO | 98 | 99 | 5 |
| CN(C)CCCOc1ccc(CNCC(C)(C)c2nc(-c3ccc(Cl)c(O)c3)c(-c3ccncc3)[nH]2)cc1.Cl | 100 | 58 | 64 |
| CC(=O)Nc1ccc(CN2CCC(NC(=O)c3ccc(-c4cccc(F)c4)s3)CC2)cc1.O=C(O)C(F)(F)F | 96 | 13 | 6 |
| Cc1cccc2nc(-c3cccc(-c4ccc(NC(=O)Nc5ccc(Cl)c(Cl)c5)cc4)c3)[nH]c12 | 100 | 83 | 53 |
| CS(=O)(=O)c1ccc(CCNCc2ccc(-c3ccc(CN(C(=O)C4CC(=O)c5ccccc54)C4Cc5ccccc5C4)cc3)nc2)cc1.O=C(O)C(F)(F)F (centres undefined) | 90 | 21 | 5 |
| COc1cccc(NC(=O)c2cc([N+](=O)[O-])ccc2NC(=O)CN2CCc3ccccc3C2)c1 | 100 | 37 | 5 |
| CC(C)(C)OC(=O)Cn1cnc2cc(NC(=O)c3cc([N+](=O)[O-])cc([N+](=O)[O-])c3)ccc21 | 100 | 97 | 11 |
| COc1ccc2nc(C)cc(NC3Cc4ccccc4C3)c2c1.Cl | 98 | 13 | 20 |
| CC(=O)NC1=NC(C)(C)N(OCc2ccc(Cl)c(Cl)c2)C(NC(C)=O)=N1 | 94 | 97 | 68 |
| O=C(/C=C/c1ccc(Cl)c(Cl)c1)NCCCCCN1CCC(NC(=O)c2ccc(F)cc2F)CC1 | 96 | 11 | 17 |
| O=C(NC1CCCCC1)C(c1cccs1)N(CCc1ccccc1)C(=O)c1ccco1 (centres undefined) | 92 | 63 | 0 |

| Structure (SMILES) | Inhibition (Plasmodium falciparum [1]) [%] | Inhibition (Plasmodium falciparum [2]) [%] | Inhibition (HepG2) [%] |
| --- | --- | --- | --- |
| CN(C)CCN(C)Cc1ccc(-c2ccc3c(Nc4ccc(Oc5ccccn5)cc4)ccnc3c2)o1 | 100 | 100 | 16 |
| Cc1[nH]c(C)c(-c2ccc(-c3ccc(F)cc3)nc2)c(=O)c1Br | 97 | 96 | 15 |
| COc1ccccc1N1CCN(CCCCNC(=O)c2ccc(NC(=O)c3ccc4ccccc4c3)cc2)CC1 | 97 | 18 | 16 |
| Cc1noc(C)c1-c1ccc2c(Nc3ccccc3C(C)(C)C)c(C(=O)NCc3cccc4ccccc34)cnc2c1.Cl | 96 | 64 | 4 |
| COc1ccc2c(=NN=Cc3ccccc3F)cc(C)[nH]c2c1 | 90 | 12 | 4 |
| CCCC1(NC[C@@H](O)[C@H](Cc2ccccc2)NC(=O)c2cc(NCC)cc(N3CCCCS3(=O)=O)c2)CC1.Cl | 98 | 98 | 1 |
| COc1c(C2=CCN(CCCCNC(=O)c3ccc(-c4ccc(C#N)cc4)cc3)CC2)c(C)cc2c1C(C)(C)CCC2(C)C | 92 | 88 | 18 |
| Cc1ccc(NC(=O)c2ccc(CN3CCCN(CCC(C)C)CC3)cc2)cc1C.O=C(O)C(F)(F)F | 92 | 17 | 25 |
| N#Cc1cccc(NC(=O)c2ccc(S(=O)(=O)NCC3CCCN3CC3CCCCC3)cc2)c1.O=C(O)C(F)(F)F (centres undefined) | 88 | 18 | 25 |
| CC1CCCCN1S(=O)(=O)c1ccc(NC(=O)c2cc(-c3ccccc3O)n[nH]2)cc1 (centres undefined) | 90 | 96 | 26 |
| CS(=O)(=O)NCCCNCc1cccc(-c2cccc(-c3nc4cc(C(F)(F)F)ccc4[nH]3)c2)c1.O=C(O)C(F)(F)F | 99 | 100 | 17 |
| O=C(NCCN1CCC(c2ccncc2)CC1)c1ccc(Nc2nccc(Nc3ccc(Oc4ccccc4)cc3)n2)cc1 | 100 | 90 | 17 |
| CC(C)N(Cc1ccccc1)C(=O)CN1C(=O)COc2ccc(S(=O)(=O)N3CCCCCC3)cc21 | 99 | 99 | 0 |
| O=C(Nc1cccc(CN2CCN(Cc3ccc(O)cc3)CC2)c1)c1cc2ccccc2o1.O=C(O)C(F)(F)F | 81 | 12 | 8 |
| C=C(C)C1CC=C(CN2CCC(N3CCc4cc(NC(=O)c5cc(C)on5)ccc43)C2)CC1 (centres undefined) | 90 | 95 | 26 |
| CN(C)c1cccc2c1nc(-c1ccco1)n2CCNCc1ccccc1.O=C(O)C(F)(F)F | 98 | 97 | 0 |
| CO/C(=C\C=C\c1cc2cc(Cl)c(Cl)cc2[nH]1)C(=O)NCCCN1CCC(c2ccccc2)CC1 | 100 | 92 | 33 |
| Cl.O=C(/C=C/c1ccc(Cl)c(Cl)c1)N1CCC(CCN2CCC(c3c[nH]c4cnccc34)CC2)CC1 | 100 | 100 | 93 |
| Cl.N#Cc1ccc(C=CC(=O)NC2CCC(CCN3CCc4ccc(-c5cnccn5)cc4CC3)CC2)cc1 (centres undefined) | 100 | 87 | 37 |
| COc1ccccc1C1CCN(C2CCC(NC(=O)/C=C/c3ccc(OC(F)(F)F)cc3)CC2)CC1 (centres undefined) | 82 | 11 | 65 |

| Structure (SMILES) | Inhibition (Plasmodium falciparum [1]) [%] | Inhibition (Plasmodium falciparum [2]) [%] | Inhibition (HepG2) [%] |
| --- | --- | --- | --- |
| NCc1ccc(-c2cccc(CNC3CCN(Cc4ccccc4)CC3)c2)cc1.O=C(O)C(F)(F)F | 100 | 50 | 24 |
| N#Cc1cccc(C(=O)Nc2cccc(-c3ccc(C(=O)Nc4cccnc4)cc3)c2)c1 | 89 | 10 | 39 |
| O=C(c1cc(C(=O)NC2CCCCC2)c(=O)n(C2CCCCC2)c1)c1cc(F)ccc1O | 99 | 98 | 22 |
| O=C(/C=C/c1cccc(C(F)(F)F)c1)NCCCCCN1CCC(c2c[nH]c3ccccc23)CC1 | 90 | 14 | 70 |
| Cc1ccc(NC(=O)c2ccc(CN3CCCN(CCC(C)C)CC3)cc2)cc1F.O=C(O)C(F)(F)F | 91 | 31 | 40 |
| COCC(C)n1c(C)cc(C(=O)CSc2nnc(Nc3ccccc3)s2)c1C (centres undefined) | 97 | 98 | 0 |
| CC(C)(C)c1ccc(S(=O)(=O)Nc2ccccc2N2CCOCC2)cc1 | 90 | 60 | 11 |
| Cc1onc(-c2ccccc2)c1-c1nc(NCc2ccccc2Cl)no1 | 99 | 92 | 2 |
| CCCCN(C(=O)c1ccccc1Cl)c1nnc(-c2ccccc2C)s1 | 90 | 86 | 12 |
| COCCn1c(-c2cccc(Cl)c2)nn(-c2ccc([N+](=O)[O-])cc2Cl)c1=S | 100 | 99 | 2 |
| Cl.c1ccc2c(Nc3ccc(OCCOCCOc4ccc(Nc5c6ccccc6nc6ccccc56)cc4)cc3)c3ccccc3nc2c1 | 100 | 97 | 38 |
| CN1CCCN(Cc2ccc(-c3ccc(NS(=O)(=O)c4cccc5cccnc45)cc3)cc2)CC1.O=C(O)C(F)(F)F | 99 | 85 | 35 |
| CC(C)C[C@@H](/C=N/N1CCNC1=O)NC(=O)[C@H](CC(C)C)NC(=O)c1ccc(OCCN2CCOCC2)cc1 | 97 | 89 | 21 |
| O=C(N[C@@H](Cc1ccccc1)C(=O)NC1CCCc2ccccc21)c1ccc(O)c(-c2cccc(C(F)(F)F)c2)c1 (some centres undefined) | 91 | 41 | 0 |
| Cl.O=C(Nc1cccc(Cl)c1)OC1CCCN2CCCCC12 (centres undefined) | 85 | 0 | 6 |
| O=C(N[C@H](Cc1ccc(Cl)cc1)C(=O)N1CCN(c2ccnc3cc(Cl)ccc23)CC1)[C@H]1Cc2ccccc2CN1.O=C(O)C(F)(F)F | 85 | 41 | 16 |
| Cc1ccc2[nH]c(C)cc(=NN=Cc3ccccc3F)c2c1 | 97 | 100 | 36 |
| O=C(Nc1nc(-c2ccccn2)cc2ccccc12)c1cccc(Cl)c1 | 96 | 72 | 59 |

Reference: ChEMBL document CHEMBL1157539, “Thousands of chemical starting points for antimalarial lead identification” (Nature, 2010)
